# Measurements reported in PubChem BioAssay AID2528 (National Center for Advancing Translational Sciences (NCATS), 2010).
# “And” between values parts separate entries of the source, which are not always exact repeats. Equal entries are not always repeated. The campaign covered roughly 350,000 compounds. About 700 (0.2%) were called active. Where a call stands in place of a potency, no number is given. Many of the other results were omitted from the sample, so actives are more common in it than they were. Unmarked numbers belong to inactive results. Calls come from the whole dose curve; as a rule, active = well fitted inhibition curve with a large enough effect; inconclusive = small, poorly fitted or top-dose-only effect; inactive = flat fitted curve, though single readings scatter. Bridge positions count the residues as written; N and C are the ends. Peptide text beside a SMILES is read from it.
# Target: RecQ-like DNA helicase BLM (Homo sapiens) (UniProt P54132)
# Sequence (P54132 whole entry, looked up): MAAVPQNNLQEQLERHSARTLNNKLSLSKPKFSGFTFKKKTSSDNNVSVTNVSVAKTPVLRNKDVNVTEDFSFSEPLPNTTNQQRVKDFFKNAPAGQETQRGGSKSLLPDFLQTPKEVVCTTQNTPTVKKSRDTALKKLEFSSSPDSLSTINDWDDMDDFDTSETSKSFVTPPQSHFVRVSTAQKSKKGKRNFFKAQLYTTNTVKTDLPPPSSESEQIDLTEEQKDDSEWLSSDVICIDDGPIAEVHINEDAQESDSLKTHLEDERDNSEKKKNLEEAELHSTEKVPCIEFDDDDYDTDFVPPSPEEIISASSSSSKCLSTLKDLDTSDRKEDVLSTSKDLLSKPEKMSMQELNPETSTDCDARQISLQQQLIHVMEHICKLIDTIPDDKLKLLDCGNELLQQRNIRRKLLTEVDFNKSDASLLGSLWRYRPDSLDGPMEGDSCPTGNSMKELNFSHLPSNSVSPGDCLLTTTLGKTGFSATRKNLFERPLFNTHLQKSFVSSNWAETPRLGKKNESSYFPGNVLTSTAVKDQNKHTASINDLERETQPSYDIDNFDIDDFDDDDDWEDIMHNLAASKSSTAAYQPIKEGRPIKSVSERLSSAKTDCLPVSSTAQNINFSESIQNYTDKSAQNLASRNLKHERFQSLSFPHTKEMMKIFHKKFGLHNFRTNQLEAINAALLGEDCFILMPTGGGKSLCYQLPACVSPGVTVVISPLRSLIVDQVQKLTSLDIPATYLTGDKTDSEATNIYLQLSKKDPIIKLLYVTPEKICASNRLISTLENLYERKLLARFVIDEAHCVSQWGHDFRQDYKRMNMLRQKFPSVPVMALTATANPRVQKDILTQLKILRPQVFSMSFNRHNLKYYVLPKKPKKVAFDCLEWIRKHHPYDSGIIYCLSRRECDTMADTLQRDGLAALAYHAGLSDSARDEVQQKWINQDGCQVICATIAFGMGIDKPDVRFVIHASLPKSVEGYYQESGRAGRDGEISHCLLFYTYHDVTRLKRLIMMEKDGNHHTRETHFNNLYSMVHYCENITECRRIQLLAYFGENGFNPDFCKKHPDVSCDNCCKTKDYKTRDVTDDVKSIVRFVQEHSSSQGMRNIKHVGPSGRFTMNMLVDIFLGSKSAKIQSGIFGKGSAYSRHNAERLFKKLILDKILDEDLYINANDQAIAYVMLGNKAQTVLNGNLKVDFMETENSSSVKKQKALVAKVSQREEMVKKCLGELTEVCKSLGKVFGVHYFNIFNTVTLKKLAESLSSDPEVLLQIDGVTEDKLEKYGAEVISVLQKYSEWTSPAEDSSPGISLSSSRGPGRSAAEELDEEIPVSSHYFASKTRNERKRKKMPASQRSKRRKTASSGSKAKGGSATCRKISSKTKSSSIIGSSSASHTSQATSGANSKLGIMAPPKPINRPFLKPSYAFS
# Experiment: qHTS Assay for Inhibitors of Bloom's syndrome helicase (BLM); note: nearly all actives have a fitted effect of over 35% in size
# Settings: recombinant BLM DNA unwinding, fluorescence dequenching; series mostly up to 56.1 µM
# Text: Survival of cells and the faithful propagation of the genome depend on elaborate mechanisms of detecting and repairing DNA damage. Treatment of advanced cancer relies on radiation therapy or chemotherapy, which kill cancer cells by causing extensive DNA damage. It is often found, that cancer cells develop resistance to therapy through enhanced activity of DNA repair functions; this has led to an increased interest in developing drugs that interfere with DNA repair, which could sensitize cancer cells to conventional therapy.
# This validation qHTS assay pertains to human BLM, which is important in resolving abnormal DNA structures formed during replication or homologous recombination. Shutting down the expression of BLM leads to chromosomal instability and higher radiation sensitivity in cultured cells.
# The validation assay was a fluorescence quenching based kinetic qHTS for BLM Helicase DNA unwinding. The activity was measured as ATP-dependent separation of a 20-bp DNA duplex extended by 30-nt single-stranded tails (forked duplex). The forked DNA substrate was tagged with rhodamine fluorophore (carboxytetramethyl rhodamine, TAMRA) and BHQ-2 (Black Hole Quencher 2) dark quencher. Strand separation results in an increase in the fluorescence of TAMRA (excitation 525 nm, emission 598 nm). This substrate construct operates in a red-shifted region where very few compound library members have been noted to fluoresce (PubChem AIDs 593 and 594). An additional feature of the assay is the inclusion of 2.5 ug/ml poly (dIdC), to reduce interference by compounds such as DNA intercalators, a major source of false inhibitors.
# Ian Hickson, University of Oxford
# Opher Gileadi, Structural Genomics Consortium, University of Oxford
# Screening Center PI: Austin, C.P.
# Screening Center: NIH Chemical Genomics Center [NCGC]
# Three uL of reaction buffer (25 mM Tris-HCl (pH 8.0), 5 mM NaCl, 2 mM MgCl2, 1mM DTT, 0.01% Tween- 20, and 2.5 ug/ml poly(dI-dC), including enzyme (50 nM BLM), were dispensed into a 1536-well Greiner black assay plate via solenoid-valve based nanoliter dispensers. Compounds (23 nl each in columns 5-48) and control (23 nl each in column 2 as dose-response) were transferred via a Kalypsys pintool equipped with a 1536-pin array. The plates were incubated for 15 min at room temperature, and then 1 ul of substrates (200 nM DNA and 2 mM ATP, final concentrations) was added to start the reaction. The plate was transferred into a ViewLux high-throughput CCD imager where the reaction progress was measured in a discontinuous kinetic mode (two reads spaced 2 hours apart, with intermediate room temperature incubation of the covered assay plate) by using standard red-fluorescence optics (excitation filter 525 nm, emission filter 598 nm). Enzyme-free and vehicle (DMSO) controls were included for signal normalization.
# Potency is the fitted concentration of half-maximal effect.
Compound,"activity change, negative = inhibition",Potency
O=C(NCc1ccccc1)c1cc(-c2cccc(Cl)c2)on1,,inactive
O=C(c1cnccn1)N1CCC2(CCCN(Cc3ccccc3)C2)CC1,,inactive
COC(=O)[C@H]1C[C@@H]1[C@H](NC(=O)Oc1ccc(F)cc1)c1ccccc1,,inactive
O=S(O)S(=O)(=O)O,,inactive
C/C(CCN1CCCCc2nc(C)c(C)cc21)=N\O[C@@H](C)c1cn([C@@H]2COC[C@@H]2O)nn1,3.53% [at 12.4 µM],
COc1ccc(/C=C2/SC(=O)N(CCCCCC(=O)Nc3ccccc3C(=O)O)C2=S)cc1,,inactive
CCCCS(=O)(=O)N1C2=NC(C(=O)OC)=C(C(=O)OC)[C@@H]3N(Cc4ccccc4)c4ccccc4[C@]23C[C@H]1C(=O)OC,-0.97% [at 12.4 µM],
COc1ccc2c(-c3ccccc3)cc(SCC(=O)N(C)C3CCS(=O)(=O)C3)nc2c1 (configuration not stated),,inactive
COc1ccc2c3c1OC1CC(O)C=C[C@@]31CCN(C)C2 (some centres not stated),,inactive
COC(=O)c1cc(NC(=O)c2sc3ccccc3c2Cl)cc(C(=O)OC)c1,,inactive
COC(C)C(C(=O)OCC1=CCN2CC[C@H](O)[C@@H]12)C(C)C (some centres not stated),,inactive
CC(C)(C)c1ccc(OC2C=CC(C#Cc3ccccc3)OC2CO)cc1 (configuration not stated),-1.55% [at 12.4 µM],
COC(=O)N1C(/C=C/C=C/c2ccc(OC)cc2)=Cc2ccccc2C1CC(C)=O (configuration not stated),-6.97% [at 12.4 µM],
CN(C(=O)COC(=O)c1cc(-c2ccco2)nc2ccccc12)C1CCS(=O)(=O)C1 (configuration not stated),,3.16 µM (active)
CC1(C)OC2CO[C@]3(COS(N)(=O)=O)OC(C)(C)OC3C2O1 (some centres not stated),,inactive
COC(=O)C1=C(C)N(Cc2ccccc2)C2=C3C(=O)N(c4ccccc4)C(=O)C3[C@@](O)(C(=O)OC)C(=O)N2C1c1ccccc1 (some centres not stated),-3.25% [at 12.4 µM] and -3.97% [at 12.4 µM],
CCCC[C@H]1C(=O)N(c2ccccc2)N(c2ccc(O)cc2)C1=O,,inactive
O=C(c1cc2ccccc2s1)N1CCN(c2ccccn2)CC1,,inactive
NS(=O)(=O)c1ccc2nc(NC(=O)COc3ccccc3)sc2c1,,inactive
C/C=C/C=N/NC(=O)c1ccncc1,,inactive
CC1(C)OC2CC(=O)OC[C@@]23C1CC(=O)[C@]1(C)C3CC[C@@]2(C)C(c3ccoc3)OC(=O)C3O[C@@]321 (some centres not stated),,inactive

Compound,"activity change, negative = inhibition",Potency
COC(=O)CC1c2ccccc2C(Cc2ccc(OC)cc2)=C(C)N1C(=O)OC (configuration not stated),1.25% [at 12.4 µM],
CC/C=C\C/C=C\C/C=C\C/C=C\C/C=C\C/C=C\CCC(=O)NC(C)C(=O)O (configuration not stated),,inactive
CC1=C2[C@@H](O)[C@H]([C@@H](C)C(=O)NCCC(C)C)CC[C@@]2(C)C=CC1=O,,inactive
Cc1ccc(N=C2NC(=O)/C(=C/C=C/c3ccco3)S2)cc1C,,11.2 µM (active)
O=C(c1ccco1)N1CCC[C@@]2(CCN(c3ccccc3)C2)C1,,inactive
CNc1nc(Nc2ccc(C)c(Cl)c2)nc(N)c1[N+](=O)[O-],,inactive
CC1CC[C@@]23CCC4(C)[C@@]5(C)CCC6C(C)(C)C(O)CC[C@@]6(C)C5C=C[C@@]4(OC2=O)C3C1C (some centres not stated),,inactive
COc1ccc(C2(C#N)CCC(C(=O)O)CC2)cc1OC1CCCC1 (configuration not stated),,inactive
C[C@@H](O)[C@@H]1NC(=O)[C@H](CCCCN)NC(=O)[C@H](Cc2c[nH]c3ccccc23)NC(=O)[C@H](Cc2ccccc2)NC(=O)[C@H](Cc2ccccc2)NC(=O)[C@H](CC(N)=O)NC(=O)[C@H](CCCCN)NC(=O)[C@@H](NC(=O)[C@@H]2CCCN2)CSSC[C@@H](C(=O)N[C@@H](CCCCN)C(=O)O)NC(=O)[C@H](CO)NC(=O)[C@H](CO)NC(=O)[C@H](Cc2ccccc2)NC1=O (H-PCKNFFWKTFSSCK-OH; disulfide 2-13),,inactive
c1ccc(CSc2nnc(-c3ccco3)c(-c3ccco3)n2)cc1,,14.1 µM (active)
CCCCC/C=C\C/C=C\C/C=C\CCCCC(=O)NCC(=O)O,,inactive
Cc1ccc(S(=O)(=O)NC(=O)COc2ccccc2C)cc1,,inactive
CCOC(=O)C1=NO[C@@]2(C=C(Br)C(=O)[C@H]3O[C@H]32)C1,,inactive
COC(=O)c1ccc2c(c1)N(CC(=O)Nc1ccc(C)c(C)c1)C(=O)c1ccccc1S2,,inactive
C[C@H]1Cc2c(-c3ccccc3)nc3c(c2CO1)CN(S(=O)(=O)c1ccc(Cl)c2nonc12)CC3,-0.0157% [at 12.4 µM],
COc1ccccc1CNc1cc(-c2ccccc2CN(C)C)ncn1,,inactive
Cc1nc([N+](=O)[O-])cn1CC(=O)Nc1ccc2c(c1)OCO2,,inactive
Cc1[nH]c2ccccc2c1C(c1ccccc1)c1cccs1 (configuration not stated),,inactive
COC(=O)[C@@H]1CC2=CC(=O)CC[C@]2(C)[C@@]23O[C@@H]2C[C@@]2(C)[C@@H](CC[C@@]24CCC(=O)O4)[C@H]13,,inactive
CC(=O)OC1C([N+]2(C)CCCCC2)C[C@H]2C3CC[C@H]4C[C@H](OC(C)=O)C([N+]5(C)CCCCC5)CC4(C)C3CCC12C (some centres not stated),,inactive
O=c1c(CCc2ccccc2)nc2cncnc2n1C1CC1,,inactive
